In PubChem BioAssay (EPA / NIEHS) one finds outcome and AC50 data, which are given here for twelve molecules.

Assay [1] is described as follows: ATG_GAL4_TRANS: Attagene TRANS-FACTORIAL HepG2 Assay for GAL4 (Internal Marker) (AID 2282976). The following applies: HepG2 Attagene TRANS GAL4 internal marker reporter. Put shortly: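 First, HepG2 cells were transfected with reporter units under GAL4-UAS control. Next, they were treated with chemical for 24 h. Finally, RNA was reverse-transcribed, PCR-amplified, FAM-labelled and resolved by capillary electrophoresis, with induction scored against DMSO.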

Assay [2] addresses Nuclear receptor subfamily 4 group A member 2 (Homo sapiens) (UniProt P43354). Briefly: ATG_NURR1_TRANS: Attagene TRANS-FACTORIAL HepG2 Assay for human Nuclear Receptor Related Protein 1 (NURR1) (AID 2282985). The following applies: HepG2 Attagene TRANS reporter, mRNA readout. Put shortly: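 Chimeric NR-Gal4 proteins were expressed in human HepG2 cells bearing GAL4-UAS reporter units, and induced reporter mRNA was quantified 24 h post-dosing by RT-PCR and capillary electrophoresis.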

Assay [3] has as its target Nuclear receptor subfamily 1 group I member 2 (Homo sapiens) (UniProt O75469). Briefly: ATG_PXR_TRANS: Attagene TRANS-FACTORIAL HepG2 Assay for human Pregnane X Receptor (PXR) (AID 2283008). The gist of the method: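 Transient HepG2 transfectants carrying multiplexed reporter transcription units; PXR activity read through a Gal4 chimera. 24 h exposure. RT-PCR/CE fluorescence; upward curve fit referenced to DMSO.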

Assay [4] has as its target human RAR-related Orphan Receptor beta (RORb), RORB (gene 6096) (UniProt Q92753). Put plainly: ATG_RORb_TRANS: Attagene TRANS-FACTORIAL HepG2 Assay for human RAR-related Orphan Receptor beta (RORb) (AID 2283010). Put shortly: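 Multiplexed transcription-factor reporter assay: HepG2 cells transiently carrying NR-Gal4/GAL4-UAS constructs, 24 h treatment, mRNA quantified by RT-PCR plus capillary electrophoresis fluorescence; activity scored as induction over DMSO.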

Assay [5] can be described thus: ATG_XTT_Cytotoxicity: Cytotoxicity Assessment in the Attagene TRANS-FACTORIAL HepG2 Assay (AID 2283584). The gist of the method: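 Cells: human HepG2, transiently transfected with MRTU reporter constructs. Exposure 24 h. Readout: XTT, cell number. Baseline/neg ctrl DMSO; loss-of-signal scored.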
Assay [6] in a line: TOX21_p53_BLA_p2_viability: Viability Assessment in the Tox21 HCT-116 p53 Agonism Beta-lactamase Assay, Phase 2 (AID 2283591).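 Also: compound exposure lasted 16 h at 37 °C; actives lower the ATP signal meaning cytotoxicity.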 The gist of the method: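 HCT-116 p53-bla cells (4000/well) rested 5 h at 37C, then received compounds in DMSO (217-fold dilution) for 16 h at 37C, 5% CO2. After the CCF4 read, CellTiter-Glo was added; ATP luminescence was read after 30 min at room temperature.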

The nature of assay [7]: TOX21_p53_BLA_p3_viability: Viability Assessment in the Tox21 HCT-116 p53 Agonism Beta-lactamase Assay, Phase 3 (AID 2283593).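 Also: cells exposed to compound for 16 h before reading.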 Put shortly:
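HCT-116 cells (4000/well) rested 5 h at 37C, then got DMSO compounds by pin tool (217-fold dilution) for 16 h at 37C, 5% CO2. After the bla read, CellTiter-Glo was added and luminescence read at 30 min, room temperature.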

The nature of assay [8]: TOX21_p53_BLA_p4_viability: Viability Assessment in the Tox21 HCT-116 p53 Agonism Beta-lactamase Assay, Phase 4 (AID 2283597).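 Also: hits lower the luminescence signal meaning cytotoxicity.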 The gist of the method:
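Readout: ATP luminescence (CellTiter-Glo), measured 30 min after reagent addition at RT. The reagent followed a 2 h CCF4-AM incubation, and the cells had been exposed to compound for 16 h at 37C.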

A short description of assay [9]: CCTE_Harrill_HTTr_Viability_MCF7: CCTE's 6-hour Cell Viability Assessment for the High-Throughput Transcriptomics (HTTr) Platform, in MCF-7 cells cultured in DMEM + 10% fetal bovine serum, Harrill Lab (AID 2284010; active = hit-call score of the fitted dose curve at least 0.9, where 1 is the maximum; inactive = score below 0.9). The gist of the method:
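Eight-point concentration series, six-hour exposure. Propidium iodide exclusion imaged to assess membrane integrity as a cytotoxicity readout; bidirectional fitting was done with DMSO as negative control and activity baseline.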

The target in assay [10] is Bile acid receptor (Homo sapiens) (UniProt Q96RI1). Briefly: ATG_IR1_CIS: Attagene CIS-FACTORIAL HepG2 Assay for human Nuclear Receptor Subfamily 1 Group H Member 4 (NR1H4), IR1 submotif (AID 2282946; active = hit-call score of the fitted dose curve at least 0.9, where 1 is the maximum; inactive = score below 0.9). Particulars: IR1 reporter transcription, actives raise or lower the signal. The gist of the method:
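Readout: reporter transcript levels by RT-PCR with fluorescent capillary electrophoresis, from HepG2 cells transiently transfected with multiplexed cis-regulated reporters and dosed 24 h. Gain- or loss-of-signal fitted versus DMSO negative control.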

The target in assay [11] is human RAR-related Orphan Receptor gamma (RORg), RORC (gene 6097) (UniProt P51449). Briefly: ATG_RORg_TRANS: Attagene TRANS-FACTORIAL HepG2 Assay for human RAR-related Orphan Receptor gamma (RORg) (AID 2283011). Put shortly: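 First, HepG2 liver cells were transfected with GAL4-UAS-driven reporter constructs and the RORg-Gal4 fusion. Next, they were treated with chemical for 24 h. Finally, reporter mRNA was quantified by RT-PCR and capillary electrophoresis, with upward activity fitted against DMSO.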
Chain of human RAR-related Orphan Receptor gamma (RORg), RORC (gene 6097) (P51449 whole entry, looked up, the tested form may be a part): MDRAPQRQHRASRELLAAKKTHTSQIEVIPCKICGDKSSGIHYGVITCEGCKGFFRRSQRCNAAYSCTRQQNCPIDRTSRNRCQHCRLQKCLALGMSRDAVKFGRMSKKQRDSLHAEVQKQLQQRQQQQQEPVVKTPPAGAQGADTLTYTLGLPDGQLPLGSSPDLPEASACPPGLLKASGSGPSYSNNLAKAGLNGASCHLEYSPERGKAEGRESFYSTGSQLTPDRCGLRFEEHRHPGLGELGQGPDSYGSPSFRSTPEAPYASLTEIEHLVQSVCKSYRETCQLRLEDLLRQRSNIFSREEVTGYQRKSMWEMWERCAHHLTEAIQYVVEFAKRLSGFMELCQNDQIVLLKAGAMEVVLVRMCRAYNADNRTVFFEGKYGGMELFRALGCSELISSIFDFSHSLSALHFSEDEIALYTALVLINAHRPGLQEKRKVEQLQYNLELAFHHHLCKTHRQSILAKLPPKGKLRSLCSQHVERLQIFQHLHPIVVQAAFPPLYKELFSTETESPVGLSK

Assay [12] deals with human Vitamin D Receptor (VDR), VDR (gene 7421) (UniProt P11473). Put plainly: ATG_VDR_TRANS: Attagene TRANS-FACTORIAL HepG2 Assay for human Vitamin D Receptor (VDR) (AID 2283022). The gist of the method:
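Steps: transfect HepG2 with GAL4-UAS-driven reporter constructs; dose compounds 24 h; isolate RNA, reverse-transcribe, PCR-amplify with 6-FAM-labelled primer extension and HpaI digestion; quantify fragments by capillary electrophoresis relative to DMSO.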

For assay [13], the target named is Nuclear receptor subfamily 1 group I member 3 (Homo sapiens) (UniProt Q14994). Put plainly: ATG_CAR_TRANS: Attagene TRANS-FACTORIAL HepG2 Assay for human Constitutive Androstane Receptor (CAR) (AID 2282969).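 Also: activators raise reporter mRNA above DMSO so AC50 marks induction.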 Particulars: HepG2 Attagene TRANS-FACTORIAL CAR reporter. The gist of the method: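 Steps: transient transfection of HepG2 with multiple GAL4-UAS reporter units; 24 h compound incubation; RNA isolation, RT-PCR, 6-FAM primer extension, HpaI digest; capillary electrophoresis. Gain-of-signal relative to DMSO negative control.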
Chain of Nuclear receptor subfamily 1 group I member 3 (Homo sapiens) (Q14994 whole entry, looked up, the tested form may be a part): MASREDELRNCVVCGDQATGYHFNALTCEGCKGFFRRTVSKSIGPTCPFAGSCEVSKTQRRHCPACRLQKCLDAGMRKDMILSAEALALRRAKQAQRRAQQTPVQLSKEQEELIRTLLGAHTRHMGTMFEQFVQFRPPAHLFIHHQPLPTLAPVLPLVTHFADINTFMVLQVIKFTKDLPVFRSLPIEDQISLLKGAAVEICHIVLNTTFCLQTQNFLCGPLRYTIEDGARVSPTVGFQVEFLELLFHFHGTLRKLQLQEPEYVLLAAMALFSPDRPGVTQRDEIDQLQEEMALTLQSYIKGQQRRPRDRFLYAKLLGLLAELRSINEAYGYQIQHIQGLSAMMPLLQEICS

For assay [14], the target named is Hepatocyte nuclear factor 4-alpha (Homo sapiens) (UniProt P41235). Put plainly: ATG_HNF4a_TRANS: Attagene TRANS-FACTORIAL HepG2 Assay for human Hepatocyte Nuclear Factor 4 alpha (HNF4a) (AID 2282982). The following applies: HepG2 HNF4a transactivation reporter, mRNA readout. Put shortly: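 Using HepG2 liver cells transfected with GAL4-UAS reporter units, chemical-induced mRNA increases were assessed after 24 hours. Fluorescent RT-PCR fragments were separated by capillary electrophoresis and compared with DMSO negative controls.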

Assay [15] deals with human Peroxisome Proliferator-activated Receptor alpha (PPARa), PPARA (gene 5465) (UniProt Q07869). Put plainly: ATG_PPARa_TRANS: Attagene TRANS-FACTORIAL HepG2 Assay for human Peroxisome Proliferator-activated Receptor alpha (PPARa) (AID 2283001).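 As to AC50: potency for gain of reporter signal over DMSO so agonist or activator.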 Put shortly: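 Exposure: 24 h, transiently transfected HepG2 cells. Endpoint: GAL4-UAS reporter mRNA, RT-PCR with capillary electrophoresis fluorescence. Baseline: DMSO; increases fitted.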
Chain of human Peroxisome Proliferator-activated Receptor alpha (PPARa), PPARA (gene 5465) (Q07869 whole entry, looked up, the tested form may be a part): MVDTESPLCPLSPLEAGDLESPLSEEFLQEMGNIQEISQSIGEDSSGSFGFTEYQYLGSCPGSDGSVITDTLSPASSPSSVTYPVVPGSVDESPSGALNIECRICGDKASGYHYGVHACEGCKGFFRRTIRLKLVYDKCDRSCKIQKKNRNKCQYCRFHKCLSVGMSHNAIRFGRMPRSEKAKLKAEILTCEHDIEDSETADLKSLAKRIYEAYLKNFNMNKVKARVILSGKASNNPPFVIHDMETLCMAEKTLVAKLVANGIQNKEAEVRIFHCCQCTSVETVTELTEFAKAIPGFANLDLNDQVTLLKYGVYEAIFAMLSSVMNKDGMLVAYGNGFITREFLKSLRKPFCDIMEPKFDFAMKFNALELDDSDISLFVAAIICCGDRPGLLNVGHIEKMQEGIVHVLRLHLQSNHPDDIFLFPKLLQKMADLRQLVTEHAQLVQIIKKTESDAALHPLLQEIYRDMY

For assay [16], the target named is human Peroxisome Proliferator-activated Receptor delta (PPARd), PPARD (gene 5467) (UniProt Q03181). Put plainly: ATG_PPARd_TRANS: Attagene TRANS-FACTORIAL HepG2 Assay for human Peroxisome Proliferator-activated Receptor delta (PPARd) (AID 2283002). The gist of the method: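 Measured quantity: GAL4-UAS reporter transcript induction in HepG2 after 24 h chemical dosing, with NR-Gal4 chimeras supplied by transient transfection. Detection by RT-PCR and capillary electrophoresis; upward fit against DMSO.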
Chain of human Peroxisome Proliferator-activated Receptor delta (PPARd), PPARD (gene 5467) (Q03181 whole entry, looked up, the tested form may be a part): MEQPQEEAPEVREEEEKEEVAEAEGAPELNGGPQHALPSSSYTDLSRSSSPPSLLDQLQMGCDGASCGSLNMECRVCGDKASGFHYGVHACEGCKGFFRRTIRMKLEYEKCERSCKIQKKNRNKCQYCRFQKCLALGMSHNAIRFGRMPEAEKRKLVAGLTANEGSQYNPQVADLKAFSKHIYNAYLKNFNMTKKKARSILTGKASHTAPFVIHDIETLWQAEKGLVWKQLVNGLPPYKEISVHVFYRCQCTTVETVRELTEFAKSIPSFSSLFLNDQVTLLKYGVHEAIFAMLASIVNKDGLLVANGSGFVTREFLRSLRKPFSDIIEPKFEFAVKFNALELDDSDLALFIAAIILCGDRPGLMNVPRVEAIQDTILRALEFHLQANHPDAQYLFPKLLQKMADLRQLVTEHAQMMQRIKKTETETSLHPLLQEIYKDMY

The target of assay [17] is Cellular tumor antigen p53 (Homo sapiens) (UniProt P04637). Put plainly: TOX21_p53_BLA_p3_ratio: Tox21 HCT-116 p53 Agonism Beta-lactamase Assay, Ratio, Phase 3 (AID 2283596). Put shortly:
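Cells were seeded at 4000/well, rested 5 h at 37C, then dosed with DMSO compound solutions (217-fold dilution) for 16 h. CCF4-AM substrate was loaded for 2 h at room temperature, and the 460/530 nm emission ratio was fitted for gain of signal versus DMSO.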

Assay [18] has as its target Retinoic acid receptor alpha (Homo sapiens) (UniProt P10276). Put plainly: ATG_DR5_RAR_CIS: Attagene CIS-FACTORIAL HepG2 Assay for human Retinoic Acid Receptor Alpha (RARE), DR5 submotif (AID 2282934; active = hit-call score of the fitted dose curve at least 0.9, where 1 is the maximum; inactive = score below 0.9). The following applies: HepG2 Attagene cis-factorial RARE DR5 reporter, mRNA; actives raise or lower the signal. The gist of the method: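 Transfected HepG2 reporter cells are exposed to chemicals for 24 h. Then RNA is extracted and the DR5 element reporter transcript is measured by RT-PCR and capillary electrophoresis, with bidirectional curve fitting relative to DMSO.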

The target in assay [19] is Oxysterols receptor LXR-alpha (Homo sapiens) (UniProt Q13133). Put plainly: ATG_LXRa_TRANS: Attagene TRANS-FACTORIAL HepG2 Assay for human Liver X Receptor alpha (LXRa) (AID 2282980). The following applies: HepG2 Attagene TRANS reporter, LXRa transactivation. Put shortly:
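Transfect HepG2 with GAL4-UAS multiplex reporter constructs (TRANS format, chimeric receptor-GAL4); treat 24 h; extract RNA, reverse-transcribe, PCR-amplify, FAM-label, HpaI-digest; resolve fragments by capillary electrophoresis. Upward response vs DMSO.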

Assay [20] concerns the target Oxysterols receptor LXR-beta (Homo sapiens) (UniProt P55055). Briefly: ATG_LXRb_TRANS: Attagene TRANS-FACTORIAL HepG2 Assay for human Liver X Receptor beta (LXRb) (AID 2282981). The following applies: HepG2 Attagene TRANS GAL4-LXRb reporter, mRNA. Put shortly: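 Liver-derived HepG2 cells transfected with Gal4-responsive reporters were dosed for 24 h. Activation was scored as rise in reporter mRNA, by RT-PCR and capillary electrophoresis, above DMSO baseline.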

Records with an inconclusive call do not appear. The source made the active and inactive calls. The calls were made as follows, unless noted: active = hit-call score of the fitted dose curve at least 0.9, where 1 is the maximum; inconclusive = response in the unintended direction; inactive = score below 0.9.

Chain of human Vitamin D Receptor (VDR), VDR (gene 7421) (P11473 whole entry, looked up, the tested form may be a part): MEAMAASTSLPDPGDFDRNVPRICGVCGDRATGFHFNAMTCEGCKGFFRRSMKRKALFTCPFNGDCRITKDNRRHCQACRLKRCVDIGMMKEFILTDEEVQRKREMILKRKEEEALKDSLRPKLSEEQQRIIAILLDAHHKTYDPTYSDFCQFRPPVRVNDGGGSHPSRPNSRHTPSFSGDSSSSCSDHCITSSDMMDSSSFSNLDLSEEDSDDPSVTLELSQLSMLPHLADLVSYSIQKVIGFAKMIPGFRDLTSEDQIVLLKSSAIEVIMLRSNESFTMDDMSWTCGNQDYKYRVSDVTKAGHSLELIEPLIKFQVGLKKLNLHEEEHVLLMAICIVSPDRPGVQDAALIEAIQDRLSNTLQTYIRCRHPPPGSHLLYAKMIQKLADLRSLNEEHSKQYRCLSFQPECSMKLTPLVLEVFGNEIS
Chain of Oxysterols receptor LXR-alpha (Homo sapiens) (Q13133 whole entry, looked up, the tested form may be a part): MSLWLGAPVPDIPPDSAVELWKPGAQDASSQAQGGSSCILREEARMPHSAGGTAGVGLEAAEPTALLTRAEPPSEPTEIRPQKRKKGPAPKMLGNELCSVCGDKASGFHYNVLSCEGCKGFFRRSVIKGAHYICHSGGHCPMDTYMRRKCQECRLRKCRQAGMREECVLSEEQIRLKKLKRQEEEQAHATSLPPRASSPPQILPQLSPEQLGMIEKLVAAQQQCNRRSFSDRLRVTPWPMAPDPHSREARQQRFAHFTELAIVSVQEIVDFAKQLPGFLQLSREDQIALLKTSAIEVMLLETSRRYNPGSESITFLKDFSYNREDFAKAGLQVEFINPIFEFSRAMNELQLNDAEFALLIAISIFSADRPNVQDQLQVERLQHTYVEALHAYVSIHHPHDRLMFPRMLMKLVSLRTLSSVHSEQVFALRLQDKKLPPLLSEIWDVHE
Chain of Cellular tumor antigen p53 (Homo sapiens) (P04637 whole entry, looked up): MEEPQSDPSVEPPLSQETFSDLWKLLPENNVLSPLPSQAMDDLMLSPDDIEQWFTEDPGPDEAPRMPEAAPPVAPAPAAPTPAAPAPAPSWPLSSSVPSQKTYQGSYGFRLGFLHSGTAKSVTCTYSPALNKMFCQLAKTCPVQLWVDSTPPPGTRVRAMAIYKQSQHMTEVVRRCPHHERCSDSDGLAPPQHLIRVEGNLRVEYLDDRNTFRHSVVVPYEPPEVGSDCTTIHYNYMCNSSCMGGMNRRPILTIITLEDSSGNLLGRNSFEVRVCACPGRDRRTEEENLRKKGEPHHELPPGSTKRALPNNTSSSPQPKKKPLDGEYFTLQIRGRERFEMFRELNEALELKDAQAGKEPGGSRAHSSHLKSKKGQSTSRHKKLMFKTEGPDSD
Chain of Bile acid receptor (Homo sapiens) (Q96RI1 whole entry, looked up): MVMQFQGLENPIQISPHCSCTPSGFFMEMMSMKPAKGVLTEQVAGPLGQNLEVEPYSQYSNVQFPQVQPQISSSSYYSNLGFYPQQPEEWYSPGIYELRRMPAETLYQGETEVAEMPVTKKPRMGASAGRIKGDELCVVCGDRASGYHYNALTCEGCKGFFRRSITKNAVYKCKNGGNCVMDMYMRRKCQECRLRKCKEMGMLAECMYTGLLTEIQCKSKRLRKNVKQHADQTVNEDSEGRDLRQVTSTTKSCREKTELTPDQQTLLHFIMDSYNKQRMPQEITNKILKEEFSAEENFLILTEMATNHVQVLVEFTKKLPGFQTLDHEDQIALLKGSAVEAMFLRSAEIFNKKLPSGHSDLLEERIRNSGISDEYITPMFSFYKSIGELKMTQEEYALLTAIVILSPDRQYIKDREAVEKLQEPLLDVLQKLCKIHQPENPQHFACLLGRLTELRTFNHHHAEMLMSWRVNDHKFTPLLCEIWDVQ
Chain of Nuclear receptor subfamily 4 group A member 2 (Homo sapiens) (P43354 whole entry, looked up, the tested form may be a part): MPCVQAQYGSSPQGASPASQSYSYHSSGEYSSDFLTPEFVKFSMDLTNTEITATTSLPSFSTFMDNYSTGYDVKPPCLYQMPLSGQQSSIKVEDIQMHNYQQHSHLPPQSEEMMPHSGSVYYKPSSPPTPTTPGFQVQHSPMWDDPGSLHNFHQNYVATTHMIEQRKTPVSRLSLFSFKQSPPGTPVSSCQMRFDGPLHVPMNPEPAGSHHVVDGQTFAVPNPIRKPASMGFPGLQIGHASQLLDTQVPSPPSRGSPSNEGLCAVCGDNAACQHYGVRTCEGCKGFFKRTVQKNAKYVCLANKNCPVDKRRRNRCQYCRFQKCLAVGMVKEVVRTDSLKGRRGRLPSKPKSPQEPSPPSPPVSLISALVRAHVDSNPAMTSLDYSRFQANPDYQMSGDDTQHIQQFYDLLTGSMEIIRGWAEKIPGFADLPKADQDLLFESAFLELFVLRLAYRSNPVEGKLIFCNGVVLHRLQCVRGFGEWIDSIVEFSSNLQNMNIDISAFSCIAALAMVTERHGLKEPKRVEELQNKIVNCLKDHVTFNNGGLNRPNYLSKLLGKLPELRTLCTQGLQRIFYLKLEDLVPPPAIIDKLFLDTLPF
Chain of Oxysterols receptor LXR-beta (Homo sapiens) (P55055 whole entry, looked up, the tested form may be a part): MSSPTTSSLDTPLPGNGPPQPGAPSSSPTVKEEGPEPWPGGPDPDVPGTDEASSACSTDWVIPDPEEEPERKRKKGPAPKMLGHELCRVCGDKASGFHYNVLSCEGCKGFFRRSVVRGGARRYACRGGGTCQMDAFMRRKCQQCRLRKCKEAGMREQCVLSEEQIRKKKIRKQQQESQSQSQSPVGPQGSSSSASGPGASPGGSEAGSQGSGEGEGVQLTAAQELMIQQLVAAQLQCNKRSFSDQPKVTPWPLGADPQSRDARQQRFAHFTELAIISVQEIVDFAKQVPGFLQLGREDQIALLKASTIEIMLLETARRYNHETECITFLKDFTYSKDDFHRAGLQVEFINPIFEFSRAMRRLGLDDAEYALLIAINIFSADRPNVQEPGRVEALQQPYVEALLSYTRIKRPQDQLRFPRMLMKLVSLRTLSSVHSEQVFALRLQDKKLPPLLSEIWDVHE

As for `CC1(C)[C@H](C(=O)O[C@H](C#N)c2cccc(Oc3ccccc3)c2)[C@@H]1C=C(Br)Br`, the outcome in assay [1], in assay [2], in [4], in assay [5], in assay [6] and in [7] was inactive. For the same molecule, the call in assay [8] and in [9] was inactive. Besides, the AC50 in [3] is 0.166 µM (active).

As for `CCC(C)c1cc(C(C)(C)C)cc(-n2nc3ccccc3n2)c1O` (configuration not stated), the result in [10], in [2], in [3], in assay [11], in assay [12] and in [5] was inactive.

As to `CCC(C)c1cc([N+](=O)[O-])cc([N+](=O)[O-])c1OC(=O)C=C(C)C` (configuration not stated), the AC50 in assay [10] is 26.5 µM (active); in [3] it was 1.6 µM (active); in assay [17], 13.9 µM (active); in assay [8], 13.2 µM (active). For the same molecule, the molecule was called inactive in assay [13], in [1], in assay [14], in assay [2], in [15] and in assay [16]. In addition, the outcome in assay [5], in assay [6] and in [7] was inactive.

For the molecule `CCC(Br)(CC)C(=O)NC(N)=O`, the result in [18], in assay [10], in assay [19], in assay [3], in assay [11] and in assay [12] was inactive. Further, the outcome in assay [5] and in [6] was inactive.

On to `COc1cc(OC)nc(Oc2cccc(Oc3nc(OC)cc(OC)n3)c2C(=O)O)n1`, for which the call in assay [10], in assay [13], in assay [1], in assay [19], in assay [20] and in [2] was inactive. Moreover, the molecule was classed as inactive in assay [15], in assay [16], in assay [3], in assay [4], in [6] and in [17]. The result in assay [9] was inactive.

`CCCCCc1cc(O)cc(O)c1`: the concentration at half-maximal activity (AC50) is 155 µM (active) in assay [10] and 11.1 µM (active) in assay [3]. Besides, the molecule was classed as inactive in assay [14], in assay [2], in [15], in assay [16], in [12] and in [5]. In addition, the molecule was classed as inactive in assay [8].

`CC(C)C#N`: the molecule was classed as inactive in [18], in assay [1], in assay [19], in [20], in assay [15] and in [16]. Further, the result in [5] was inactive.

Regarding `N#Cc1cc(I)c(O)c(I)c1`, the molecule was classed as inactive in [18], in [13], in [1], in [20], in assay [3] and in [12]. The outcome in [6], in [7], in assay [8] and in [9] was inactive. Moreover, the AC50 in [15] is 8.29 µM (active); in [17], 6.09 µM (active).

As to `Nc1ccc(Cl)c(Cl)c1`, the molecule was called inactive in [20], in assay [15], in assay [3], in assay [11], in assay [12] and in [6]. Further, the molecule was classed as inactive in [7], in assay [17], in assay [8] and in assay [9].

`O=[N+]([O-])O`: the result in assay [18], in [1], in assay [5], in assay [6], in [7] and in [8] was inactive. In assay [9], the result was inactive.

For the molecule `Nc1cc(Cl)cc(Cl)c1`, the molecule was classed as inactive in assay [18], in assay [10], in [20], in assay [14], in [2] and in assay [15]. The molecule was called inactive in assay [3], in [12], in [5], in assay [6], in assay [7] and in [17]. In addition, in assay [8], the call was inactive.

Regarding `CCOC(=O)N(C)N=O`, the molecule was classed as inactive in assay [18], in assay [1], in [19], in assay [20], in assay [15] and in [16]. In addition, the call in [6], in assay [7], in [17] and in assay [9] was inactive.

Usually AC50 stands for the midpoint of the concentration-response curve, whichever way the signal moves.
